{
  "source": "PubChem BioAssay (EPA / NIEHS)",
  "note": "Calls of active or inactive are those of the source. How the source made its calls: active means hit-call score of the fitted dose curve at least 0.9, where 1 is the maximum; inactive means score below 0.9.",
  "data": [
    {"test": "ATG_E_Box_CIS: Attagene CIS-FACTORIAL HepG2 Assay for human Enhancer Box (E-box) (AID 2282936)", "details": "HepG2 E-box cis-reporter transcription, actives raise or lower the signal", "method": "ATG_CIS is a cell-based, multiplexed-readout assay that uses HepG2, a human liver cell line, with measurements taken at 24 hours after chemical dosing in a 24-well plate.ATG_E_Box_CIS is one of 52 assay component(s) measured or calculated from the ATG_CIS assay. It is designed to make measurements of mRNA induction, a form of inducible reporter, as detected with fluorescence intensity signals by Reverse transcription polymerase chain reaction (RT-PCR) and Capillary electrophoresis technology.Data from the assay component ATG_E_Box_CIS was analyzed into 1 assay endpoint. This assay endpoint, ATG_E_Box_CIS, was analyzed with bidirectional fitting relative to DMSO as the negative control and baseline of activity. Using a type of inducible reporter, measures of mRNA for gain or loss-of-signal activity can be used to understand the reporter gene at the transcription factor-level as they relate to the gene USF1. Furthermore, this assay endpoint can be referred to as a primary readout, because this assay has produced multiple assay endpoints where this one serves a reporter gene function. To generalize the intended target to other relatable targets, this assay endpoint is annotated to the dna binding intended target family, where the subfamily is basic helix-loop-helix protein.\nHuman liver HepG2 cells are transiently transfected with multiple reporter transcription units (MRTUs) in 6-well plates using FuGene 6 reagent (Roche; 3 ml FuGene/1 mg DNA). The MRTU constructs are regulated by a cis-regulating element (promoter). […] A major difference between the CIS and TRANS system is that in CIS activities of endogenous TFs are measured, whereas the TRANS assay evaluates changes in activities of exogenous, chimeric NR-Gal4 proteins. […] At the end of 24 hour incubation, total RNA was isolated using TriZol reagent (Invitrogen). The isolated RNA is then reverse-transcribed using oligo(dT) primer and Mo-MLV reverse transcriptase (Invitrogen) with DNAse I (Ambion) treatment for 30 min. The one-tenth of the produced cDNA was amplified by PCR using Taq DNA polymerase (Invitrogen) and two reporter sequence-specific primers. The PCR products were fluorescently labeled by primer extension with 6-arboxyfluorescein (6-FAM) 5'-labeled reporter sequence-specific primer (2 min at 95 C, 20 s at 68 C and 10 min at 72 C) and these products were digested with 5U of HpaI (New England Biolabs) for 2h at 37 C. The fragments were purified using Qiaquick PCR columns (Qiagen), analyzed on an ABI 3130xL genetic analyzer (Applied Biosystems) with peak positions identified by using a set of X-rhodamine (ROX)-labeled MapMarker1000 molecular weight standards (BioVentures). The raw capillary electrophoresis data was processed using Attagraph software (Attagene).", "values": [
      {"compound": "O=C1C=CC(=O)N1c1ccccc1", "outcome": "inactive"},
      {"compound": "CCCCCCCCCCCCCCCCC", "outcome": "inactive"},
      {"compound": "CCCCCCCCCc1ccc(OCCO)cc1", "AC50": "23.1 µM (active)"},
      {"compound": "CC(=O)CCC(C)C", "outcome": "inactive"},
      {"compound": "O=S(=O)(O)CCC(F)(F)C(F)(F)C(F)(F)C(F)(F)F", "outcome": "inactive"},
      {"compound": "NC(=O)C(F)(F)C(F)(F)C(F)(F)C(F)F", "outcome": "inactive"},
      {"compound": "O=C(c1ccccc1)c1ccc(Cl)cc1", "outcome": "inactive"},
      {"compound": "Cc1cc(=O)[nH]c(C(C)C)n1", "outcome": "inactive"},
      {"compound": "O=c1cccc[nH]1", "outcome": "inactive"},
      {"compound": "CO[Si](C)(CCC(F)(F)C(F)(F)C(F)(F)C(F)(F)C(F)(F)C(F)(F)F)OC", "outcome": "inactive"},
      {"compound": "CC(C)OC(=O)COc1ccc(Cl)cc1Cl", "outcome": "inactive"},
      {"compound": "CC1CCCCC1", "outcome": "inactive"},
      {"compound": "CCn1c2ccccc2c2ccccc21", "outcome": "inactive"},
      {"compound": "OCC(F)(F)C(F)(F)C(F)(F)C(F)(F)C(F)(F)C(F)(F)CO", "outcome": "inactive"},
      {"compound": "C=CC(=O)OCC(F)(F)C(F)(F)C(F)(F)C(F)(F)C(F)(F)C(F)(F)C(F)(F)C(F)F", "outcome": "inactive"},
      {"compound": "C[Si](Cl)(Cl)CCC(F)(F)C(F)(F)C(F)(F)C(F)(F)C(F)(F)C(F)(F)F", "outcome": "inactive"},
      {"compound": "O=C=Nc1cccc2c(N=C=O)cccc12", "outcome": "inactive"},
      {"compound": "CCC(C)CO", "note": "(stereo not given)", "outcome": "inactive"},
      {"compound": "Nc1cc([N+](=O)[O-])cc(Cl)c1O", "outcome": "inactive"},
      {"compound": "C=C(C)C(=O)OCC(F)(F)C(F)(F)C(F)(F)C(F)F", "outcome": "inactive"},
      {"compound": "COc1ccccc1C=O", "outcome": "inactive"},
      {"compound": "OCC1CCCO1", "note": "(stereo not given)", "outcome": "inactive"},
      {"compound": "Nc1c(Br)cc([N+](=O)[O-])cc1Br", "outcome": "inactive"},
      {"compound": "OCC(F)(F)C(F)(F)C(F)(F)CO", "outcome": "inactive"},
      {"compound": "CCc1cc(Cc2cc(CC)c(N)c(CC)c2)cc(CC)c1N", "AC50": "9.07 µM (active)"},
      {"compound": "Cc1cc(C)c(O)c(C(C)(C)C)c1", "outcome": "inactive"},
      {"compound": "COCCC(=O)OC", "outcome": "inactive"},
      {"compound": "Brc1ccccn1", "outcome": "inactive"},
      {"compound": "CC(C)(C)c1cc(CCC(=O)OCC(COC(=O)CCc2cc(C(C)(C)C)c(O)c(C(C)(C)C)c2)(COC(=O)CCc2cc(C(C)(C)C)c(O)c(C(C)(C)C)c2)COC(=O)CCc2cc(C(C)(C)C)c(O)c(C(C)(C)C)c2)cc(C(C)(C)C)c1O", "outcome": "inactive"},
      {"compound": "Cc1ccc(O)cn1", "outcome": "inactive"},
      {"compound": "O=C1c2ccccc2C(=O)c2c(Cl)cccc21", "outcome": "inactive"},
      {"compound": "O=C(O)C(F)(F)C(F)(F)C(F)(F)C(F)(F)C(F)(F)C(F)(F)C(F)F", "outcome": "inactive"},
      {"compound": "NC(=O)C(F)(F)C(F)(F)C(F)(F)F", "outcome": "inactive"},
      {"compound": "OCCCCC(F)(F)C(F)(F)C(F)(F)C(F)(F)F", "outcome": "inactive"},
      {"compound": "CCC/C=C/CO", "outcome": "inactive"},
      {"compound": "CN1CN(C)CN(C)C1", "outcome": "inactive"},
      {"compound": "Cc1ccc([N+](=O)[O-])c(C)c1", "outcome": "inactive"},
      {"compound": "C=C(C)CCCC", "outcome": "inactive"},
      {"compound": "O=C(O)C(F)(F)C(F)(F)C(F)(F)OC(F)(C(F)(F)F)C(F)(F)F", "outcome": "inactive"},
      {"compound": "N#CCCOCCC#N", "outcome": "inactive"}
    ]}
  ]
}
